The record followed here is PubChem BioAssay (Tox21).

Results filed as inconclusive are left out. Active and inactive are the calls of the source. Calls come from the whole dose curve; as a rule, active = well fitted cell-killing curve with a large enough effect in the repeat runs; inconclusive = weak or mixed curves, or effect the other way; inactive = no such curve, though single readings can be large or run the other way.
% is set by controls: 0 for no effect and ±100 for the full control effect; potency is the fitted concentration of half-maximal effect.

The nature of the assay: qHTS assay to identify small molecule antagonists of the retinoid-related orphan receptor gamma (ROR-gamma) signaling pathway - cell viability counter screen (AID 1159520). Note: nearly all actives have a fitted effect of over 50% in size. The following applies: Tet-on RORgamma CHO cells viability, ATP luminescence, 16 h; series mostly up to 92.4 µM; activity, negative = cytotoxicity: at the top concentration. An excerpt:
U.S. Tox21 Program National Center for Advancing Translational Sciences [NCATS] NIH Chemical Genomics Center [NCGC] U.S. Environmental Protection Agency [EPA] National Institutes of Environmental Health Sciences [NIEHS] National Toxicology Program [NTP] U.S. Food and Drug Administration [FDA] Tox21 Assay Overview: Nuclear steroid hormone receptors are involved in many biological processes including inflammatory responses, cell proliferation, and apoptosis. Environmental factors or compounds disrupting these nuclear receptor pathways and gene expression may promote susceptibility to immunotoxicants and autoimmune diseases. One important group of these expression factors are the retinoid-related orphan receptors. To assess compounds that may interfere with the retinoid-related orphan receptor gamma (ROR-gamma) transcription factor, a cell-based luciferase assay was used. The CHO cell-based assay utilizes a TET-inducible ROR expression factor and ROR response element-LUC reporter gene. Reporter gene activity was induced using Doxycycline Hyclate and measured after 16 hr incubation. Tet-on ROR gamma CHO cells were used to screen against the Tox21 10K compound library for cytotoxicity by measuring the viability of the cells based on the quantitation of the ATP.
Tox21 Assay Protocol Summary: Tet-on ROR gamma CHO cells were dispensed at 1,000 cells in 4 uL of culture medium per well into white wall/solid bottom 1536-well plates using a Multidrop Combi (Thermo Scientific, Waltham, MA) dispenser. Following incubation at 37 C and 5% CO2 for 4 hr, 23 nL of compounds dissolved in DMSO, positive controls or DMSO only were transferred by a Pintool station (Kalypsys, San Diego, CA) and after 2 hr incubation at 37 C, one ul of 1 uM (final concentration) of Doxycycline Hyclate was added to all the wells by using a Flying Reagent Dispenser (FRD) (Aurora Discovery, San Diego, CA). After 16 hr incubation at 37 C and 5% CO2, 5 uL of CellTiter-Glo reagent (Promega Corporation, Madison, WI) was added to each assay plate using FRD. After 30 min incubation at room temperature, luminescence was quantified on a ViewLux plate reader (Perkin Elmer, Waltham, MA).
(In general: Quantitative high-throughput screening tests each substance at several concentrations.)
In the case of `CCCCCCCCN(C)C`, the “activity, negative = cytotoxicity” value is 0.86% (inactive).
The same measure, in the same setting: for `O=C(c1ccccc1)c1ccc2n1CCC2C(=O)O` (stereo not given) the value was 2.02% [at 42.5 µM] (inactive); for `Cc1cc(C)c(S(=O)(=O)O)cc1N=Nc1cc(S(=O)(=O)O)c2ccccc2c1O`, -21% (inactive); for `CC(=O)/C(C)=C/C1C(C)=CCCC1(C)C` (stereo not given), -10.9% (inactive).
Same read-out and setting: for `CC(=O)N(CC(=O)N(C)C)c1ccccc1` the value was 1.39% [at 42.5 µM] (inactive); for `CCOc1cc(OCC)c(C(=O)CCC(=O)O)cc1OCC`, -0.203% [at 42.5 µM] (inactive); for `CCCCCCCC/C=C\CCCCCCCC(N)=O`, -15.5% (inactive).
The same measure, in the same setting: the same measure for `O=C(O)Cc1sc(-c2ccccc2)nc1-c1ccc(Cl)cc1`: 3.06% [at 42.5 µM] (inactive); for `COCCO`: 0.0982% (inactive).
`CC(C)CCCCCCOC(=O)c1ccc(C(=O)OCCCCCCC(C)C)c(C(=O)OCCCCCCC(C)C)c1`: the “activity, negative = cytotoxicity” value was -7.11% (inactive).
Same read-out and setting: the same measure for `CCCCCCCCCC=O`: -1.04% (inactive); for `SC1CCCC1`: 6.4% (inactive); for `CCC(=O)OC(C)(C)C1CC=C(C)CC1` (stereo not given): -8.67% (inactive).
Still for that read-out and setting: the same measure for `C[Si](C)O[Si](C)(C)O[Si](C)(C)O[Si](C)C`: 5.8% (inactive); for `CN(C)CC[C@@H](c1ccc(Br)cc1)c1ccccn1`: -2.58% [at 42.5 µM] (inactive); for `Oc1ccc(C(O)CNCCCCCCNCC(O)c2ccc(O)c(O)c2)cc1O` (stereo not given): 5.81% [at 42.5 µM] (inactive).
As for `O=[N+]([O-])c1cccc(Cl)c1Cl`, the “activity, negative = cytotoxicity” value is 1.6% (inactive).
With `CC[C@@H]1C[C@H](N(Cc2cc(C(F)(F)F)cc(C(F)(F)F)c2)C(C)=O)c2cc(C(F)(F)F)ccc2N1C(=O)OC(C)C`, the “activity, negative = cytotoxicity” value was 1.96% (inactive).
As to `N[C@H]1C(O)O[C@H](CO)[C@H](O)[C@@H]1O` (stereo not given in full), the “activity, negative = cytotoxicity” value is -1.8% (inactive).
On the same count and under the same terms, for `Cn1c(N)nc2nc[nH]c2c1=O` the value was -16.5% (inactive); for `N#Cc1cc2ccccc2c2ccccc12`, -13.1% (inactive).
The same measure, in the same setting: the same measure for `CC(=O)Nc1ccc(/C=N/NC(N)=S)cc1`: 0.517% [at 42.5 µM] (inactive); for `CC(=O)O[C@H]1C[C@@H]2CC[C@@H]3[C@H](CC[C@@]4(C)[C@H]3C[C@H]([N+]3(C)CCCCC3)[C@@H]4OC(C)=O)[C@@]2(C)C[C@@H]1N1CCCCC1`: 0.539% [at 42.5 µM] (inactive); for `O=C(O)c1cn(C2CC2)c2cc(Cl)c(F)cc2c1=O`: 2.67% [at 42.5 µM] (inactive).
On the same count and under the same terms, the same measure for `Nc1nc(CC(=O)O)cs1`: 1.11% (inactive); for `CCCc1ccccc1`: -1.23% (inactive).
For `CCCCCCCCCCCCCCC1CO1` (stereo not given), the “activity, negative = cytotoxicity” value is 2.3% (inactive).
The same measure, in the same setting: the same measure for `S=C(S)NCCNC(=S)S`: -8.79% (inactive); for `C1=Cc2ccccc2C1`: 0.727% (inactive); for `CCc1nn(C2CCCCC2)c2cc(C3(C#N)CCC(C(=O)O)CC3)ccc12` (stereo not given): -9.43% (inactive).
In the case of `CC(C)NCC(O)COc1ccc(CC(N)=O)cc1` (stereo not given), the “activity, negative = cytotoxicity” value is 6.27% (inactive).
On to `OC(CCN1CCCCC1)(c1ccccc1)C1CCCCC1` (stereo not given), for which the “activity, negative = cytotoxicity” value is -0.42% [at 42.5 µM] (inactive).
On the same count and under the same terms, the same measure for `CCOc1ccc(NC(=O)CC(C)=O)cc1`: 1.55% (inactive); for `CC(=O)c1ccc2c(c1)[C@H](NC(=O)c1ccc(F)cc1)[C@@H](O)C(C)(C)O2`: 1.63% (inactive); for `CCCCCCCCCCCCCCCBr`: -0.393% [at 42.5 µM] (inactive).
Consider `COc1ccc2[nH]c(S(=O)Cc3ncc(C)c(OC)c3C)nc2n1` (stereo not given), for which the “activity, negative = cytotoxicity” value is 3.18% [at 42.5 µM] (inactive).
In the case of `Cc1occc1S`, the “activity, negative = cytotoxicity” value is 0.663% (inactive).
The same measure, in the same setting: for `CCN(CC)C(C)=O` the value was 2.39% (inactive).
Same read-out and setting: the same measure for `Cc1ccc2c(ccc3ccccc32)c1`: -6.44% (inactive).
On to `C=CC(=O)OCC(C)OCC(C)OCC(C)OC(=O)C=C` (stereo not given), for which the Potency was 21.7 µM (active).
